Inconclusive results are not listed. The source made the active and inactive calls. Calls follow the shape of the full dose curve.
Key:
[1] = Primary qHTS for inhibitors of SARS-S pseudo-typed particle cell entry (AID 1479145); conditions: SARS-S pseudotyped particle cell entry, luciferase reporter; series mostly up to 57.1 µM; also: nearly all actives have a fitted effect of over 45% in size; also: potency is read from the fitted curve at half-maximal effect
[2] = Primary qHTS for Huh7 cytotoxicity: counterscreen for inhibitors of MERS-S pseudotyped particle cell entry (AID 1479147); conditions: cell viability read-out; series mostly up to 57.1 µM
[3] = Primary qHTS for inhibitors of MERS-S pseudo-typed particle cell entry (AID 1479149); conditions: MERS-S pseudotyped particle entry, luciferase; series mostly up to 57.1 µM; also: nearly all actives have a fitted effect of over 60% in size; also: potency is read from the fitted curve at half-maximal effect
[4] = Primary qHTS for Vero E6 cytotoxicity: counterscreen for inhibitors of SARS-S pseudo-typed particle cell entry (AID 1479150); conditions: cell viability; series mostly up to 57.1 µM

Measured: Potency

CC1Cc2ccccc2N1NC(=O)c1ccc(Cl)c(S(N)(=O)=O)c1 (stereo unspecified)
inactive: [1] | [2] | [3] | [4]

CN(C)CCCN1c2ccccc2CCc2ccc(Cl)cc21
active: [1] 28.2 µM | [3] 11.2 µM
inactive: [2] | [4]

CC12CC3CC(C)(C1)CC(N)(C3)C2
inactive: [1] | [2] | [3] | [4]

CN(C)[C@@H]1C(=O)C(C(N)=O)=C(O)[C@@]2(O)C(=O)C3=C(O)c4c(O)ccc(Cl)c4[C@@H](O)[C@H]3C[C@@H]12
inactive: [1] | [2] | [3] | [4]

CC1(C)S[C@@H]2[C@H](NC(=O)C(C(=O)O)c3ccccc3)C(=O)N2[C@H]1C(=O)O (stereo partly specified)
inactive: [1] | [2] | [3] | [4]

C[C@H]1[C@H](NC(=O)/C(=N/OC(C)(C)C(=O)O)c2csc(N)n2)C(=O)N1S(=O)(=O)O (stereo in doubt)
inactive: [1] | [2] | [3] | [4]

CN(C)/N=N/c1nc[nH]c1C(N)=O
inactive: [1] | [2] | [3] | [4]

COC(=O)[C@@H]1CC2=CC(=O)CC[C@]2(C)[C@@]23O[C@@H]2C[C@@]2(C)[C@@H](CC[C@@]24CCC(=O)O4)[C@H]13
inactive: [1] | [2] | [3] | [4]

CCn1cc(C(=O)O)c(=O)c2cc(F)c(N3CCNCC3)cc21
inactive: [1] | [2] | [3] | [4]

CCCCN1C[C@H](O)[C@@H](O)[C@H](O)[C@H]1CO
inactive: [1] | [2] | [3] | [4]

O=c1[nH]cc(F)c(=O)[nH]1
inactive: [1] | [2] | [4]
active: [3] 8.91 µM

CN(C)c1nc(N(C)C)nc(N(C)C)n1
inactive: [1] | [2] | [3] | [4]

CC(C)(C)NC(=O)[C@@H]1CN(Cc2cccnc2)CCN1C[C@@H](O)C[C@@H](Cc1ccccc1)C(=O)N[C@H]1c2ccccc2C[C@H]1O
inactive: [1] | [2] | [3] | [4]

CC(C)[N+](C)(CCOC(=O)C1c2ccccc2Oc2ccccc21)C(C)C
inactive: [1] | [2] | [3] | [4]

CC1=NS(=O)(=O)c2cc(Cl)ccc2N1
inactive: [1] | [2] | [3] | [4]

CC[C@@H]([C@H](C)O)n1ncn(-c2ccc(N3CCN(c4ccc(OC[C@@H]5CO[C@@](Cn6cncn6)(c6ccc(F)cc6F)C5)cc4)CC3)cc2)c1=O
inactive: [2] | [4]
active: [1] 14.1 µM | [3] 12.6 µM

Cc1cn([C@H]2C=C[C@@H](CO)O2)c(=O)[nH]c1=O
inactive: [1] | [2] | [3] | [4]

CC(S)C(=O)NCC(=O)O (stereo unspecified)
inactive: [1] | [2] | [3] | [4]

COC(c1ccccc1)(c1ccccc1)[C@H](Oc1nc(C)cc(C)n1)C(=O)O
inactive: [1] | [2] | [3] | [4]

CC(C)c1nc(CN(C)C(=O)N[C@H](C(=O)N[C@@H](Cc2ccccc2)C[C@H](O)[C@H](Cc2ccccc2)NC(=O)OCc2cncs2)C(C)C)cs1
inactive: [1] | [2] | [3] | [4]

CC(=O)N[C@@H](CS)C(=O)O
inactive: [1] | [2] | [3] | [4]

O=C(O)CCNC(=O)c1ccc(N=Nc2ccc(O)c(C(=O)O)c2)cc1
inactive: [1] | [2] | [3] | [4]

CCOC(=O)C1=C(C)NC(C)=C(C(=O)OC)C1c1cccc(Cl)c1Cl (stereo unspecified)
inactive: [1] | [2] | [3] | [4]

CN(C)CCc1c[nH]c2ccc(CS(=O)(=O)N3CCCC3)cc12
inactive: [1] | [2] | [3] | [4]

NC(=O)c1cn(Cc2c(F)cccc2F)nn1
inactive: [1] | [2] | [3] | [4]

NS(=O)(=O)c1cc2c(cc1Cl)NC=NS2(=O)=O
inactive: [1] | [2] | [3] | [4]

CO[C@H]1C=CO[C@@]2(C)Oc3c(C)c(O)c4c(O)c(c(/C=N/N5CCN(C)CC5)c(O)c4c3C2=O)NC(=O)/C(C)=C\C=C[C@H](C)[C@H](O)[C@@H](C)[C@@H](O)[C@@H](C)[C@H](OC(C)=O)[C@@H]1C
inactive: [1] | [2] | [3] | [4]

CC(C)(C)NC(=O)[C@H]1CC[C@H]2[C@@H]3CC[C@H]4NC(=O)C=C[C@]4(C)[C@H]3CC[C@]12C
inactive: [1] | [2] | [3] | [4]

CCC1(c2ccccc2)C(=O)NCNC1=O
inactive: [1] | [2] | [3] | [4]

Source: PubChem BioAssay (NCATS)
